Source: PubChem BioAssay (EPA / NIEHS)
The source made the active and inactive calls. How the source made its calls: active means hit-call score of the fitted dose curve at least 0.9, where 1 is the maximum; inactive means score below 0.9.

Assays:
Conditions in all cases: mRNA level, 48 h; actives raise or lower the signal
[1] = read-out: Apolipoprotein A-V (APOA5) gene, APOA5 (gene 116519); assay: LTEA_HepaRG_APOA5: Life Technologies and Expression Analysis (LTEA) Assay for Apolipoprotein A-V (APOA5) gene using HepaRG (AID 2283474)
In short: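 HepaRG, 48 h chemical exposure in serum-free induction medium, 8-pt half-log series (top 100 uM), 0.5% DMSO vehicle, duplicates. Readout: APOA5 mRNA by qRT-PCR, housekeeping-normalized; bidirectional fit vs DMSO baseline.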

[2] = read-out: Apoptosis regulator Bcl-2 (Homo sapiens) (UniProt P10415); assay: LTEA_HepaRG_BCL2: Life Technologies and Expression Analysis (LTEA) Assay for Bcl-2 gene using HepaRG (AID 2283475)
In short: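 Differentiated human HepaRG cells in serum-free induction medium exposed 48 h, in duplicate, to 8-point half-log series from 100 uM in 0.5% DMSO. BCL2 mRNA by qRT-PCR (TaqMan/Fluidigm), normalized to ACTB, GAPDH, POLR2A; bidirectional fit against DMSO.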

[3] = read-out: Bcl-2 (BID) gene, BID (gene 637); assay: LTEA_HepaRG_BID: Life Technologies and Expression Analysis (LTEA) Assay for Bcl-2 (BID) gene using HepaRG (AID 2283476)
In short: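 Gene expression by qRT-PCR in HepaRG cells after 48 h exposure, duplicate wells, eight half-log concentrations topping at 100 uM in 0.5% DMSO. Normalized to ACTB, GAPDH, POLR2A; bidirectional fitting relative to DMSO.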

Caspase-3 (Homo sapiens) = Caspase-3 (Homo sapiens) (UniProt P42574); assay: LTEA_HepaRG_CASP3: Life Technologies and Expression Analysis (LTEA) Assay for cysteine-aspartic acid protease (CASP3) using HepaRG (AID 2283477)
In short: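 HepaRG, 48 h exposure, 8 conc. (top 100 uM, half-log steps, duplicate), 0.5% DMSO vehicle; qRT-PCR of CASP3 transcript, housekeeping-normalised (ACTB/GAPDH/POLR2A); bidirectional curve fit vs DMSO baseline.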

[4] = read-out: Cytochrome P450 (CYP24A1), CYP24A1 (gene 1591); assay: LTEA_HepaRG_CYP24A1: Life Technologies and Expression Analysis (LTEA) Assay for Cytochrome P450 (CYP24A1) using HepaRG (AID 2283478)
In short: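 qRT-PCR read-out: CYP24A1 transcript levels normalized to three housekeeping genes, bidirectional curve fits against 0.5% DMSO baseline. Human HepaRG cells treated 48 h with chemicals at eight concentrations from 100 uM in half-log steps.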

[5] = read-out: Cytochrome P450 (CYP1A2), CYP1A2 (gene 1544); assay: LTEA_HepaRG_CYP1A2: Life Technologies and Expression Analysis (LTEA) Assay for Cytochrome P450 (CYP1A2) using HepaRG (AID 2283479)
In short: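 HepaRG, 48 h exposure, top 100 uM, half-log 8-pt, 0.5% DMSO vehicle, duplicates. Readout: TaqMan qRT-PCR of CYP1A2 mRNA, housekeeping-normalized (ACTB/GAPDH/POLR2A). Gain/loss fit relative to DMSO baseline.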

[6] = read-out: cysteine-aspartic acid protease (CASP8), CASP8 (gene 841); assay: LTEA_HepaRG_CASP8: Life Technologies and Expression Analysis (LTEA) Assay for cysteine-aspartic acid protease (CASP8) using HepaRG (AID 2283480)
In short: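 Differentiated human HepaRG cells, plated 48 h then switched to serum-free induction medium, were exposed in duplicate for 48 h to 8 half-log concentrations up to 100 uM in 0.5% DMSO. CASP8 mRNA was quantified by qRT-PCR, normalized to ACTB/GAPDH/POLR2A.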

[7] = read-out: Cytochrome P450 (CYP2B6), CYP2B6 (gene 1555); assay: LTEA_HepaRG_CYP2B6: Life Technologies and Expression Analysis (LTEA) Assay for Cytochrome P450 (CYP2B6) using HepaRG (AID 2283481)
In short: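 Read-out is CYP2B6 mRNA by TaqMan qRT-PCR, normalized to three housekeeping genes and fitted bidirectionally against 0.5% DMSO baseline. Human HepaRG cells received test chemicals for 48 h, top concentration 100 uM, half-log dilutions.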

[8] = read-out: Cytochrome P450 2C19 (Homo sapiens) (UniProt P33261); assay: LTEA_HepaRG_CYP2C19: Life Technologies and Expression Analysis (LTEA) Assay for CYP2C19 using HepaRG (AID 2283482)
In short: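 HepaRG, 48 h chemical exposure, 8-pt half-log series from 100 uM in 0.5% DMSO, duplicates. Readout: CYP2C19 mRNA by TaqMan qRT-PCR, housekeeping-normalized. Bidirectional fit vs DMSO baseline; phenobarbital 1mM as induction control.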

CYP2C8 (gene 1558) = assay: LTEA_HepaRG_CYP2C8: Life Technologies and Expression Analysis (LTEA) Assay for CYP2C8 using HepaRG (AID 2283483)
In short: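 Differentiated human HepaRG cells were exposed for 48 h in serum-free induction medium to eight half-log concentrations up to 100 uM in 0.5% DMSO, in duplicate. CYP2C8 mRNA was measured by TaqMan qRT-PCR, normalized to ACTB, GAPDH and POLR2A, and fitted bidirectionally against DMSO.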

CYP2C9 (gene 1559) = assay: LTEA_HepaRG_CYP2C9: Life Technologies and Expression Analysis (LTEA) Assay for CYP2C9 using HepaRG (AID 2283484)
In short: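 Differentiated human HepaRG cells were exposed 48 h in serum-free induction medium to eight half-log concentrations up to 100 uM in 0.5% DMSO. CYP2C9 mRNA was measured by qRT-PCR, normalized to ACTB, GAPDH and POLR2A, and fitted bidirectionally against DMSO.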

CYP2E1 (gene 1571) = assay: LTEA_HepaRG_CYP2E1: Life Technologies and Expression Analysis (LTEA) Assay for CYP2E1 using HepaRG (AID 2283485)
In short: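 HepaRG cells, plated 48 h, then exposed 48 h in serum-free induction medium to eight half-log concentrations from 100 uM in 0.5% DMSO, duplicate. CYP2E1 mRNA by qRT-PCR, normalized to ACTB/GAPDH/POLR2A; bidirectional fit versus DMSO.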

CYP4A11 (gene 1579) = assay: LTEA_HepaRG_CYP4A11: Life Technologies and Expression Analysis (LTEA) Assay for CYP4A11 using HepaRG (AID 2283486)
In short: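 CYP4A11 transcript levels were quantified by TaqMan qRT-PCR after HepaRG human liver cells were treated for 48 hours with test chemicals (top 100 uM, half-log dilutions, 0.5% DMSO). Gain or loss of signal was fitted relative to DMSO.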

[9] = read-out: Cytochrome P450 3A4 (Homo sapiens) (UniProt P08684); assay: LTEA_HepaRG_CYP3A4: Life Technologies and Expression Analysis (LTEA) Assay for CYP3A4 using HepaRG (AID 2283487)
In short: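 CYP3A4 transcript measured by TaqMan qRT-PCR and normalized to three housekeeping genes after 48 h chemical exposure of human HepaRG cells. Top concentration 100 uM, half-log steps, 0.5% DMSO vehicle; gain or loss fitted against DMSO baseline.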

[10] = read-out: DNA damage-inducible transcript 3 (DDIT3), DDIT3 (gene 1649); assay: LTEA_HepaRG_DDIT3: Life Technologies and Expression Analysis (LTEA) Assay for DNA damage-inducible transcript 3 (DDIT3) using HepaRG (AID 2283488)
In short: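 HepaRG cells, 48 h after plating, exposed 48 h in serum-free induction medium to 8 half-log concentrations up to 100 uM in 0.5% DMSO, in duplicate. DDIT3 mRNA measured by TaqMan qRT-PCR, normalized to ACTB, GAPDH and POLR2A. Fitted bidirectionally against DMSO.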

[11] = read-out: Early growth response protein 1 (EGR1) transcription factor, EGR1 (gene 1958); assay: LTEA_HepaRG_EGR1: Life Technologies and Expression Analysis (LTEA) Assay for Early growth response protein 1 (EGR1) transcription factor using HepaRG (AID 2283490)
In short: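 Differentiated human HepaRG cells in serum-free induction medium were exposed in duplicate for 48 h to eight concentrations (top 100 uM, half-log steps) in 0.5% DMSO. EGR1 mRNA was quantified by qRT-PCR, normalized to ACTB, GAPDH and POLR2A, and fitted bidirectionally versus DMSO.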

[12] = read-out: Ezrin (EZR), EZR (gene 7430); assay: LTEA_HepaRG_EZR: Life Technologies and Expression Analysis (LTEA) Assay for Ezrin (EZR) using HepaRG (AID 2283491)
In short: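 HepaRG, 48 h chemical exposure, 8-pt half-log series from 100 uM, 0.5% DMSO vehicle, duplicates. Read-out: EZR mRNA by TaqMan qRT-PCR (Fluidigm array), housekeeping-normalized; bidirectional curve fit vs DMSO baseline.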

[13] = read-out: Cytochrome P450 3A7 (Homo sapiens) (UniProt P24462); assay: LTEA_HepaRG_CYP3A7: Life Technologies and Expression Analysis (LTEA) Assay for CYP3A7 using HepaRG (AID 2283492)
In short: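 CYP3A7 transcript levels were read by TaqMan qRT-PCR on Fluidigm arrays after 48 h chemical exposure of human HepaRG cells, with housekeeping-gene normalisation. Eight half-log concentrations up to 100 uM in 0.5% DMSO were tested in duplicate.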

Cytochrome P450 2C19 (Homo sapiens), sequence (P33261 whole entry, looked up): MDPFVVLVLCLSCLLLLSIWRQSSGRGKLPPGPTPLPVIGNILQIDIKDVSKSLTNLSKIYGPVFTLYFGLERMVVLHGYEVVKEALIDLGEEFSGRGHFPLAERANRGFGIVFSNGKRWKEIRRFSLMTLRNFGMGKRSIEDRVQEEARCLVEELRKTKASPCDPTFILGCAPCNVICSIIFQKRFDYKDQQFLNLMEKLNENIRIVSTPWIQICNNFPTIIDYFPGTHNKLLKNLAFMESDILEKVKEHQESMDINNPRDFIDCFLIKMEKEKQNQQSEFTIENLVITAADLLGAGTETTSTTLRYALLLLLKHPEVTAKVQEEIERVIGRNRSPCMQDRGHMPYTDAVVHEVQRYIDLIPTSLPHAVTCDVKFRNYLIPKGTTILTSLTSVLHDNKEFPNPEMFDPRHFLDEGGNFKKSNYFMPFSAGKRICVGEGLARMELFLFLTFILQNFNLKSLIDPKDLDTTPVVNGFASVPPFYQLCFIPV
Cytochrome P450 3A7 (Homo sapiens), sequence (P24462 whole entry, looked up): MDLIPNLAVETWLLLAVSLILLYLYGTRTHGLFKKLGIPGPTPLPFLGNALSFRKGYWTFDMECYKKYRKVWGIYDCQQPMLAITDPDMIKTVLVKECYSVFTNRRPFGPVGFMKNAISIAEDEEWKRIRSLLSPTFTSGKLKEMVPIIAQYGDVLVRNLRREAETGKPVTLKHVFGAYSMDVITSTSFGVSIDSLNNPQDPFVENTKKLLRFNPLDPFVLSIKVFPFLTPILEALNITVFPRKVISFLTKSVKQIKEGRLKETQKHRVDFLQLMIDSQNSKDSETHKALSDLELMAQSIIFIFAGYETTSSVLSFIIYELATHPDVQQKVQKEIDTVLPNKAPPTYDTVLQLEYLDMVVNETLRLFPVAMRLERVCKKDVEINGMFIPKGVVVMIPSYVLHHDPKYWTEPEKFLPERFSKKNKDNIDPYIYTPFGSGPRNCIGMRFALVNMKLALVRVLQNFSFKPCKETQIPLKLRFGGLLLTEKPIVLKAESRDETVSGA
Caspase-3 (Homo sapiens), sequence (P42574 whole entry, looked up): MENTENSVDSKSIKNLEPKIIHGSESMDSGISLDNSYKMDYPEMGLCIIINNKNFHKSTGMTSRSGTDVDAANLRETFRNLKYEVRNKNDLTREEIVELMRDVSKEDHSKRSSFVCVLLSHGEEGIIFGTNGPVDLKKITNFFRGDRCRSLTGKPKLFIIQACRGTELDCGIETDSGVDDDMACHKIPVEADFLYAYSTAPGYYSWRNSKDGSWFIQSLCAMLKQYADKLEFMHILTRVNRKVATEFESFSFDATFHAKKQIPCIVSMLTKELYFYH
Apoptosis regulator Bcl-2 (Homo sapiens), sequence (P10415 whole entry, looked up): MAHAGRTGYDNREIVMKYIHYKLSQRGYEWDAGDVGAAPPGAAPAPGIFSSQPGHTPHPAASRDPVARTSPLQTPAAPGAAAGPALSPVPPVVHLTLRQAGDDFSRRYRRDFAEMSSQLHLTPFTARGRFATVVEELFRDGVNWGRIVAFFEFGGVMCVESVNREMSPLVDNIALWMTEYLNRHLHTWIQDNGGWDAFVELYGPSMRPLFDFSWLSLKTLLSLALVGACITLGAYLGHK
Cytochrome P450 3A4 (Homo sapiens), sequence (P08684 whole entry, looked up): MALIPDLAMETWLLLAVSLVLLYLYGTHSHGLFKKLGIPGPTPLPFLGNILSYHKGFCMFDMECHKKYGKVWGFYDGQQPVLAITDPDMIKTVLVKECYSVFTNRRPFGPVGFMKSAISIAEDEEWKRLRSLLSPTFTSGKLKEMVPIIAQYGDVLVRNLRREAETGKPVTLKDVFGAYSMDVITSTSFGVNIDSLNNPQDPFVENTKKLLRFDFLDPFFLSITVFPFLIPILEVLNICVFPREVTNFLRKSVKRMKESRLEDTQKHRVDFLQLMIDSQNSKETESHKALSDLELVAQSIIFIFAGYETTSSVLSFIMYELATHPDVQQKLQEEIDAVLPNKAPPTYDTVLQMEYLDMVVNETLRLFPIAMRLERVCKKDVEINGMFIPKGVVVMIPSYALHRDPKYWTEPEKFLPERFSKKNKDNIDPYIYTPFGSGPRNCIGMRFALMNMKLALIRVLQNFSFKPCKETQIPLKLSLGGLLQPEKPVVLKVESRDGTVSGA

## c1cc[n+]2c(c1)-c1cccc[n+]1CC2
[1]
  outcome: inactive
[2]
  outcome: inactive
[3]
  outcome: inactive
Caspase-3 (Homo sapiens)
  outcome: inactive
[4]
  outcome: inactive
[5]
  AC50: 12.4 µM (active)
[6]
  outcome: inactive
[7]
  outcome: inactive
[8]
  outcome: inactive
CYP2C8 (gene 1558)
  outcome: inactive
CYP2C9 (gene 1559)
  outcome: inactive
CYP2E1 (gene 1571)
  outcome: inactive
CYP4A11 (gene 1579)
  outcome: inactive
[9]
  outcome: inactive
[10]
  outcome: inactive
[11]
  outcome: inactive
[12]
  outcome: inactive
[13]
  outcome: inactive
